An excerpt weighted towards active compounds, which were near 1.2% of everything screened.
E-sel TNF inh: TNF alpha driven E-selectin expression inhibition; 0.71% of 120,000 active; HUVEC TNFa-induced E-selectin immunofluorescence, high content; inhibition, % at 2 µM;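 active = inhibition above the batch mean plus 3 SD, and confirmed as a hit on visual image review, cut at about 43% in these data; inconclusive = passes the inhibition cutoff but fails visual image review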;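 also: 0% = TNF-stimulated DMSO wells and 100% = unstimulated control wells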
VCAM1 TNFa inh: reduces TNF alpha induced VCAM1 expression in HUVEC; 0.48% of 95,000 active; HUVEC TNFa-induced VCAM-1 immunofluorescence, high-content imaging; inhibition, % at 2 µM;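 active = inhibition above the batch mean plus 3 SD, with images confirmed as a hit by eye, cut at about 37% in these data; inconclusive = inhibition above that limit but hit not confirmed in images; inactive = inhibition not above that limit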;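 also: 0% = TNF-stimulated DMSO wells and 100% = unstimulated control wells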
F-actin modifier: cytoskeleton assembly modification; inhibition, % at 2 µM; HUVEC TNFa F-actin phalloidin imaging, high content; 0.18% of 91,000 active;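 active = inhibition above the batch mean plus 3 SD and confirmed as a hit by visual image inspection, cut at about 30% in these data, passing the limit was not always enough; inconclusive = above the inhibition threshold but rejected on visual inspection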
HUVEC tox TNFa: HUVEC cytotoxicity counter-screen, TNF alpha stimulated; HUVEC TNFalpha-stimulated, Hoechst cell count, imaging; cell count reduction, % at 2 µM; 0.17% of 93,000 active; AID 848;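 active = cell count reduction exceeding the screen mean by over 5 SD, scaled to untreated wells per plate, cut at about 78% in these data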;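 also: cells counted after 24 h of TNF alpha exposure following the 1 h pretreatment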
* = called active by the depositor; ? = inconclusive; · = no result shown.

SMILES	E-sel TNF inh	VCAM1 TNFa inh	F-actin modifier	HUVEC tox TNFa
Cn1c(O)c(C(=N)COc2cccc(Cl)c2)c(=O)n(C)c1=O	65*	5	20	-13
O=C1C(=O)c2cccc3cccc1c23	4	·	·	·
Cc1ccc(C2N(c3cc(C)on3)C(=O)C3CCCN32)cc1 (stereo not drawn)	22	-5	-2	-6
OC1(c2ccccc2F)CC2CCC(C1)N2CCN1CCOCC1 (stereo not drawn)	5	11	57	-17
CN1/C(=C\C=C\C2=[N+](C)c3ccc4ccccc4c3C2(C)C)C(C)(C)c2ccccc21	7	84*	14	28
COc1c(C)cc(C(=O)C2CCCN(Cc3ccccn3)C2)cc1C (stereo not drawn)	-9	·	·	·
CC(=O)Nc1ccc(OCCF)cc1	100*	·	·	·
O=C(c1ccc2c(c1)ncn2C1CCCCC1)N1CCC2(CC1)OCCO2	·	92*	-27	80*
C[C@H]1CCC[C@@H](O)CCC/C=C/c2cc(O)cc(O)c2C(=O)O1	-4	-80	-9	-47
Cc1ccc(-n2c(O)c(C=Nc3ccc(Br)cn3)c(=O)[nH]c2=O)cc1	-10	·	·	·
CCOC(=O)C1=C(C)OC(N)=C(C#N)C12C(=O)N(C)c1ccccc12 (stereo not drawn)	9	10	5	-4
O=C1C(=O)c2ccccc2-c2ccccc21	-26	84*	18	41
CCOC(=O)C1SC2(C(F)F)CC1(O)c1c(c(OC)c3occc3c1OC)O2 (stereo not drawn)	11	23	-8	-6
CC1CCC/C=C/C2CC(O)CC2C(O)/C=C/C(=O)O1 (stereo not drawn)	98*	94*	13	87*
CN1/C(=C\C=Nc2ccccc2)C(C)(C)c2ccccc21	-20	12	10	-8
COc1ccc(Oc2cc(NC(=O)c3nn(C)cc3[N+](=O)[O-])cc([N+](=O)[O-])c2)cc1	90*	90*	24	39
CSCc1nnc2n1-c1ccc(Cl)cc1C(c1ccccc1)=NC2	13	·	·	·
CCn1c(=O)cc(SCC(=O)N2CCC3(CC2)OCCO3)c2ccccc21	7	12	-18	6
COc1ccc(S(=O)(=O)NC(CC(=O)N2CCC3(CC2)OCCO3)C(C)C)cc1 (stereo not drawn)	5	-14	·	-25
COC(=O)C1CN(C#N)N(c2ccc(Cl)cc2)C12c1ccccc1-c1ccccc12 (stereo not drawn)	63*	·	?	·
CSc1ccc(CNC2CN3CCC2CC3)cc1 (stereo not drawn)	-3	93*	-17	86*
C=CCOC(=O)C1=C(C)OC(N)=C(C#N)C12C(=O)N(CN1CCOCC1)c1ccccc12 (stereo not drawn)	·	88*	-48	91*
CC(=NCCCO)c1c(O)n(Cc2ccccc2)c(=O)[nH]c1=O	-26	94*	39	·
CN(C)C(=O)Oc1c(Cl)cc(Cl)c2cccnc12	74*	·	·	·
CCN(CC)CCOC(=O)c1ccc(N=Cc2c(O)[nH]c(=O)[nH]c2=O)cc1	51*	16	-17	5
O=C(c1cc2ccccn2n1)N1CCC2(CC1)OCCO2	·	-3	-32	4

Screens as filed in PubChem.
